Screening results (PubChem BioAssay)
This excerpt belongs to a sample that is enriched for hits.
Tg IFNy HTS: T. gondii growth inhibition with IFN-gamma, primary screen, cell-based. AID 1259416, 2018. activity change, negative = inhibition, % (test concentration not listed). hit rate 3.8% among 69,000. Toxoplasma gondii growth in IFN-gamma-treated host cells; hits give low values; in the data active = activity change below about -70%, passing the limit was not always enough;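 note: host cells are HeLa cells infected with Toxoplasma gondii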
Each line names hits and unclear results; the compound was inactive in the other large screens; ! = repeats disagree.

CC(C)N1CC2CN(Cc3cnn(C)c3)CCC2(c2ccccc2)C1 (stereo unspecified)	none
Cc1nc(CN(C)C(=O)c2ccc(CSc3ccccn3)cc2)no1	none
Cc1oc(-c2ccc(NC(=O)c3ccsc3)cc2)nc1Cn1cccn1	none
Cc1ccc(C(=O)N2CCCn3nnc(Cn4ccnc4)c3C2)cc1F	none
O=C(CCN1C(=O)c2ccccc2C1=O)Nc1nccs1	none
Cn1ccc2c(-c3ccccc3C(N)=O)ccnc21	none
CCCc1cc(=O)[nH]c(SCC(=O)N2CCN(c3ccccc3OC)CC2)n1	none
CCc1c(C)[nH]n2c(=O)cc(Cn3nc(OC)c4ccccc4c3=O)nc12	none
Cc1cc(C)cc(NC(=O)c2nc3c(n2C(C)C)CCN(C(=O)C2CC2)C3)c1	none
CCCCN(CCCC)C(=O)CN1C[C@H](c2ccc3c(c2)OCO3)[C@@H](C(=O)O)[C@@H]1c1ccc(OC)cc1	none
CCOC(=O)c1[nH]ncc1CN1CCCN(c2cccc(OC)c2)CC1	none
CN1CCCC1CCn1nc(C2CCNCC2)n(-c2ccccc2)c1=O (stereo unspecified)	none
COc1ccc(NC(=O)c2ccc(-c3ccc(-c4noc(C)n4)cc3C)cc2)cc1N1CCN(C)CC1	Tg IFNy HTS -72!
CN1CCN(c2cc(C(=O)Nc3ccc(OCc4ccccc4F)cc3)ccn2)CC1	Tg IFNy HTS -76
CC(=O)NC12CC3CC(C1)CC(C(=O)N1CCCN(Cc4cccc(C)n4)CC1)(C3)C2	none
CC(C)c1noc(C2CCCN2C(=O)c2cnnn2-c2ccccc2)n1 (stereo unspecified)	none
COc1ccc(NC(=O)Nc2ccc(-c3nc(-c4cc(C)ccc4C)co3)cc2)c(OC)c1	none
CCOc1ccccc1NC(=O)c1nnn(Cc2nc(-c3ccccc3OCC)oc2C)c1C	none
Cc1c(Cl)cccc1NC(=O)c1c(O)c2ccccc2[nH]c1=O	none
NCC(=O)Nc1ccc(-n2nc(C(F)(F)F)cc2-c2ccc3c(ccc4ccccc43)c2)cc1	Tg IFNy HTS -86.6
OC[C@H]1O[C@@H](n2cnc3c(NC4CCCC4)nc(Cl)nc32)[C@H](O)[C@@H]1O	none
Cc1oc(-c2ccccc2)nc1Cc1noc(-c2ccncc2)n1	none
O=C(c1cnc(Nc2ccccc2)nc1)N1CCCn2cncc2C1	none
Cc1nc(CCNc2nc(-c3cccnc3)nc3c2CCNC3)sc1C	none
CN[C@@H]1C[C@H]2O[C@@](C)([C@@H]1OC)n1c3ccccc3c3c4c(c5c6ccccc6n2c5c31)C(=O)N[C@H]4O	Tg IFNy HTS -80
Cc1ccc(CN2CC[C@@H]3[C@@H]2CC(=O)N3c2ccsc2)o1	none
O=C(Nc1ccccc1)Nc1ccccc1SCCS(=O)(=O)c1ccc(Cl)cc1	none
CC(C)NC(=O)N1CCC2(CC1)C(=O)NCCN2Cc1ccccc1	none
COCCN1CCCC(O)(CN2CCC(Oc3cccnc3)CC2)C1=O (stereo unspecified)	none
CCOC(=O)c1c[nH]c2ccc(OC)cc2c1=O	Tg IFNy HTS -88
CCOc1ccccc1-c1nc(Cc2noc(-c3cccnc3)n2)c(C)o1	Tg IFNy HTS -78.7
CCOC(=O)c1cccnc1-c1ccc(-c2ccn[nH]2)cc1	none
Cc1ccc(-c2cc(C(F)(F)F)nn2-c2ccc(S(N)(=O)=O)cc2)cc1	none
COc1ccc(-c2cc(C(F)(F)F)nn2-c2nc(-c3ccc(C)cc3)cs2)cc1	none
CCOc1ccccc1-c1nc(Cn2ccn3nc(-c4cccs4)cc3c2=O)c(C)o1	Tg IFNy HTS -87
COCCN1CC2CN(C(=O)c3ccncc3)CCC2(c2ccccc2)C1 (stereo unspecified)	none
CCN(Cc1ccncc1)C(=O)c1cc(NC(C)=O)ccc1Cl	none
CC(C)N1CC2(CCN(Cc3cccnc3)CC2)CC1COCC1CC1 (stereo unspecified)	none
CCCn1nnnc1SCC(=O)N1C(C)CCCC1C (stereo unspecified)	Tg IFNy HTS -75.7
O=C(Oc1ccc(Oc2ccccc2)cc1)N1CCC(OC(=O)n2ccnc2)CC1	Tg IFNy HTS -97
COc1ccc(CN2CC3(COC(C(=O)CCN4CCOCC4)C3)c3ccccc32)cc1 (stereo unspecified)	none
O=C(NCc1ccccc1-n1cncn1)c1n[nH]c2c1CCC2	none
CN1CCN(c2ccc(OC(F)(F)F)c(Nc3ncc4c(n3)-c3c(c(C(N)=O)nn3CCO)CC4)c2)CC1	Tg IFNy HTS -80.8
CC(C)n1c2ccccc2c2c1cc(C(=O)NC1CC1)n2C(=O)N(C)C	none
COc1ccc(-c2coc3cc(O)ccc3c2=O)c(O)c1O	none
Cc1cccc(Nc2nc(C(=O)Nc3cccc(C)c3C)nc3ccccc23)c1	none
CCc1ccc(NC(=O)c2c(O)c3cccnc3n(-c3ccc(F)cc3)c2=O)cc1	none
Cc1cccc(-c2nc(C)c(CCNS(=O)(=O)c3ccccc3F)s2)c1	none
Cc1nn(-c2ccccc2)nc1C(=O)Nc1nc(-c2ccc(F)c(F)c2)cs1	none
C[C@@H]1CN([C@@H](C)CO)C(=O)c2cccc(NC(=O)Nc3ccc(F)cc3)c2O[C@@H]1CN(C)S(=O)(=O)c1ccc(Cl)cc1	none
CCOC(=O)c1nnn2c1nc(Sc1nnc(-c3ccncc3)n1C)c1ccccc12	none
COc1ccccc1CCNC(=O)c1cc(S(N)(=O)=O)c(Cl)cc1Cl	none
O=C(NC(c1ccc(Cl)cc1)c1cccnc1)c1nn2cccnc2c1Cl (stereo unspecified)	none
CCOc1ccnc(N2CCCC(OCc3cccnc3)C2)n1 (stereo unspecified)	none
C[C@@H]1CN([C@H](C)CO)C(=O)c2ccccc2-c2ccccc2CO[C@@H]1CN(C)C(=O)Nc1ccc(-c2ccccc2)cc1	Tg IFNy HTS -74
CC(C)CNC(=O)C1Cn2ccnc2C2(CCN(c3ncccn3)CC2)O1 (stereo unspecified)	none
O=C(O)Cc1ccc(OC(F)(F)F)cc1	none
COc1cccc(NC(=O)N2CCCC3(C2)Nc2cccnc2NC3=NC2CCCC2)c1 (stereo unspecified)	none
COCCn1c2c(ccc1=O)CC(NCC1CCOC1)CC2 (stereo unspecified)	none
COc1ccc(CNc2nc(-c3nnc(-c4cccc(Cl)c4)o3)nc3ccccc23)cc1	none
CSc1ncc(CN2CCN(c3cc(C)cc(C)c3)C(=O)C2)cn1	none
Cc1cccc(NC2COC3(CCN(C(=O)c4ccsc4)C3)C2)c1 (stereo unspecified)	none
COc1ccc(-c2nc3c(s2)CN(S(=O)(=O)c2ccc(C)cc2)CC3)cc1OC	Tg IFNy HTS -87.1
Cc1cccc2[nH]c(COCC(=O)N3CCC4(CN(C)C(=O)O4)C3)nc12 (stereo unspecified)	none
CCOc1ccc(Nc2nc(-c3nnc(-c4cccc(C)c4)o3)nc3ccccc23)cc1	none
Cc1occc1C(=O)N1CCOCC2(CCN(Cc3nccn3C)C2)C1 (stereo unspecified)	Tg IFNy HTS -78
O=C(C1CCC1)N1CC[C@H]2CN(Cc3ccccc3)S(=O)(=O)[C@@H]2CC1	none
CC(=O)Oc1cccc(C(=O)O)c1OC(C)=O	none
O=C(c1ccn[nH]1)N1CC[C@H]2CN(Cc3ccc(Cl)cc3)S(=O)(=O)[C@@H]2CC1	Tg IFNy HTS -73
COC(=O)c1ccc(NC(=O)Cn2c(=O)cc(-c3nc(C(C)C)no3)c3ccccc32)cc1	none
Nc1c(-c2nnc(-c3ccccc3)o2)sc2nc(-c3ccccc3)cc(-c3ccccc3)c12	Tg IFNy HTS -87
COc1cc2c(cc1CN1CCC(NC(C)=O)(c3ccc(F)cc3)CC1)CCC2	none
CCN(CC)Cc1cnc2c(C(=O)N3CCCCC3C(N)=O)cnn2c1 (stereo unspecified)	none
CC1CCN(CCCC(=O)c2ccc(F)cc2)CC1	none
CCn1cc2c(n1)CN(S(=O)(=O)N(C)C)CC2COC (stereo unspecified)	none
Oc1ccc([C@H]2COc3cc(O)ccc3C2)cc1	Tg IFNy HTS -73!
CCOc1cccc(C2c3[nH]c4ccccc4c3CCN2C(=O)CCC2CCCC2)c1 (stereo unspecified)	none
CC(=O)N1CCC2(CCOCC2COc2ccccn2)CC1 (stereo unspecified)	none
Cc1cc(C)c2c(CC(=O)N3CCCC(c4ccn[nH]4)C3)coc2c1 (stereo unspecified)	none
Cn1cc(C(CNC(=O)Nc2ccc(Br)cc2F)c2cccnc2)c2ccccc21 (stereo unspecified)	none
